Inconclusive results are not listed. Where a call stands in place of a potency, no number is given. Calls of active or inactive are those of the source. The call rests on the fitted dose curve; tested in HEK293 reporter line.

The test can be described thus: qHTS for Inhibitors of the Functional Ribonucleoprotein Complex (vRNP) of Lymphocytic Choriomeningitis Arenaviruses (LCMV): Viability assay - alamar blue signal for LCMV Primary Screen (AID 1347085). Further: nearly all actives have a fitted effect of over 80% in size. The settings on record: alamar blue viability counter-screen, LCMV vRNP screen cells; series mostly up to 57.5 µM. Background: Quantitative high-throughput screening tests each substance at several concentrations.
With `Oc1ccc(C=Cc2cc(O)cc(O)c2)cc1`, the Potency entry is “inactive”.
With `C=C(C)[C@@H]1CCC2=CC(=O)C[C@@H](C)[C@]2(C)C1` the entry was “inactive”.
`CC(=O)C1CCC2C3CCC4=CC(=O)C=CC4(C)C3C(=O)CC12C` (stereo not given): the Potency entry is “inactive”.
With `C=C1CCC(OC(C)=O)C2(C)CCC3C(C)C(=O)OC3C12O` (stereo not given) the entry was “inactive”; with `COc1c2c(cc(O)c1C(C)=O)OC(C)(C)C=C2`, “inactive”; with `COc1c2ccoc2nc2c(OC)c(O[C@@H]3O[C@H](C)[C@@H](O)[C@@H](O)[C@H]3O)ccc12`, “inactive”.
For the compound `CC1(C)O[C@@H]1COc1c2ccoc2cc2oc(=O)ccc12`, the Potency result was “inactive”.
On to `C/C=C/c1ccc2oc(-c3ccc(O)cc3)c(C)c2c1`, for which the Potency entry is “inactive”.
The same measure for `CCOC(=O)[C@H]1O[C@H]1C(=O)N[C@@H](CC(C)C)C(=O)NCCC(C)C`: “inactive”; for `C=C(CC[C@]12OC(C(=O)O)C(O)(C(=O)O)C(C(=O)O)(O1)C(OC(=O)/C=C/[C@@H](C)C[C@@H](C)CC)C2O)[C@@H](OC(C)=O)[C@H](C)Cc1ccccc1` (stereo not given in full): “inactive”.
Take `CC12CCC(=O)C=C1C(F)CC1C2C(O)CC2(C)C1CCC2(O)C(=O)CO` (stereo not given): the Potency entry was “inactive”.
With `COc1cc2c(cc1O)CC[n+]1cc3c(OC)c(OC)ccc3cc1-2` the entry was “inactive”; with `CC(Cc1c[nH]c2ccccc12)C(=O)O` (stereo not given), “inactive”; with `CCCCC/C=C\C=C\C(=O)OCC`, “inactive”.
With `CC[C@H](C)/C=C(C)/C=C/C(=O)Cc1cc(O)c(C)c(O)c1C=O` the entry was “inactive”; with `CCOC(=O)Cc1ccccc1`, “inactive”; with `CC(C)=CCC/C(C)=C/COC=O`, “inactive”.
With `COc1cc(C)c(C(=O)Oc2cc(C)c(C(=O)O)c(O)c2C)c(O)c1C` the entry was “inactive”.
With `O=C(Oc1ccccc1)c1ccccc1C(=O)Oc1ccccc1`, the Potency entry was “inactive”.
`CC(=O)CCc1ccc(O)cc1`: the Potency entry was “inactive”.
With `CC(C)=CCCC(C)C=O` (stereo not given) the entry was “inactive”; with `O=C(/C=C/c1ccc(O)c(O)c1)c1ccc(O)cc1O`, “inactive”.
The same measure for `Cc1c(O)c2c(c(C(=O)/C=C/c3ccccc3)c1O)OC(C)(C)C=C2`: “inactive”.
With `C=CC(C)(CCC=C(C)C)OC(=O)CC` (stereo not given) the entry was “inactive”.
As for `O=C(O)C=C(Br)Br`, the Potency entry is “inactive”.
The same measure for `CCc1cc(C(C)=NOCc2ccc(C3CCCCC3)c(C(F)(F)F)c2)ccc1CN1CC(C(=O)O)C1`: “inactive”.
The same measure for `CCC(C)C(=O)OCCc1ccccc1` (stereo not given): “inactive”; for `C[C@@H]1C(=O)CC2C(C)(C)CCC[C@]2(C)[C@@]1(O)CCc1ccoc1` (stereo not given in full): “inactive”; for `N[C@H](CSSC[C@@H](N)C(=O)O)C(=O)O`: “inactive”.
The same measure for `O=C(O)CC(=O)Nc1ccccc1C(=O)O`: “inactive”; for `C[C@@H]1CC[C@]2(C(=O)O[C@@H]3O[C@H](CO)[C@@H](O)[C@H](O)[C@H]3O)CC[C@]3(C)C(=CCC4[C@@]5(C)CC[C@H](O[C@@H]6OC[C@H](O)[C@H](O[C@@H]7O[C@H](CO)[C@@H](O)[C@H](O)[C@H]7O)[C@H]6O)C(C)(C)C5CC[C@]43C)C2[C@]1(C)O` (stereo not given in full): “inactive”; for `COc1c2c(nc3occc13)C(CC=C(C)C)(OC)C(O)CC2` (stereo not given): “inactive”.
On to `C=CC(C)=CCC=C(C)C`, for which the Potency result is “inactive”.
With `CCCCCCCCCCCCCC/C(C(=O)O)=C(\C)C(=O)O` the entry was “inactive”; with `C/C=C(/C)C(=O)O[C@@H]1c2c(ccc3ccc(=O)oc23)O[C@@H]1C(C)(C)OC(C)=O`, “inactive”; with `CC1(C)[C@H](O[C@H]2O[C@H](C(=O)O)[C@@H](O)[C@H](O)[C@H]2O[C@@H]2O[C@H](C(=O)O)[C@@H](O)[C@H](O)[C@H]2O)CC[C@@]2(C)[C@H]1CC[C@]1(C)[C@H]2C(=O)C=C2[C@H]3C[C@@](C)(C(=O)O)CC[C@]3(C)CC[C@]21C`, “inactive”.
With `Cc1cc2c(c(C)c1CCO)C(=O)[C@H](C)C2` the entry was “inactive”; with `CC1=CC(C/C(C)=C/COc2ccc3ccc(=O)oc3c2)OC1=O` (stereo not given), “inactive”; with `CN1c2c(nc(N)[nH]c2=O)NCC1CNc1ccc(C(=O)NC(CCC(=O)O)C(=O)O)cc1` (stereo not given), “inactive”.
With `CCN1CCN(C(=O)N[C@H](C(=O)N[C@@H]2C(=O)N3C(C(=O)O)=C(CSc4nnnn4C)CS[C@@H]23)c2ccc(O)cc2)C(=O)C1=O` the entry was “inactive”.

The values above are taken from PubChem BioAssay (NCATS).
